Screening results as filed in PubChem.
The full list was thinned out, with hits kept by preference.
Pf Dd2 inh = inhibitors of Plasmodium falciparum Dd2 growth | P. falciparum Dd2 growth, SYBR Green, 72 h | Potency, µM (series often up to 28.9 µM), for inactives: at the highest dose activity, negative = inhibition, hits mostly inhibitors | actives 4.3% (n = 120,000); active means well fitted inhibition curve with a large enough effect;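 further: plate controls were DMSO vehicle for no effect and reference drug for full effect; nearly all actives have a fitted effect of over 65% in size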
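Readout: SYBR Green fluorescence, 485 nm excitation, 535 nm emission, after ~16 h lysis at 37C. Before that, Dd2-infected red cells (2.5% hematocrit) grew 72 h with compound, 29 uM top final concentration.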
Starred values were filed as active, the others as inactive; i = inactive; [ ] = remark or other dose. Potency means the concentration at half of the fitted maximal effect.

SMILES	Pf Dd2 inh
Cc1cn2nnc(C(=O)N3CCC(C(=O)NCc4ccccc4Cl)CC3)c2c(=O)[nH]1	-8%
CCOC(=O)c1ccc(N2C(=O)c3[nH]nc(-c4ccc(C)cc4)c3C2c2ccc(O)c(OCC)c2)cc1 (configuration not stated)	7.1µM*
COc1ccc(-c2cc([C@H]3CN4CC[C@H]3C[C@@H]4CNC(=O)Nc3ccccc3)n(C)n2)cc1OC	5.6µM*
O=C(COc1ccc(-c2nnc3n2CCCC3)cc1)NCc1ccc2c(c1)OCO2	10µM*
COc1ccc(C(=O)N2CCC3(CC2)N=C(c2ccc(Cl)cc2)NO3)cc1	i
COc1cc(-c2nc(-c3c(C)noc3C)cc3c2cc(C)n3C)ccn1	-5%[44.1 µM]
CCN(Cc1ccccc1)S(=O)(=O)c1ccc(F)c(C(=O)Nc2cc(C)ccc2OC)c1	24%
CCn1c(COc2ccc(Cl)cc2Cl)nc2ccccc21	-19%
CN1CCC(N(C)CC2CCCN(CCc3ccc(F)cc3)C2)CC1 (configuration not stated)	8.9µM*
CN1CCC(NC(=O)c2ccc3c(c2)n(Cc2ccc(F)cc2)c(=O)c2ccnn23)CC1	2.5µM*
COc1cccc(NC(=O)C2CCN(S(=O)(=O)c3cc(-c4noc(C)n4)ccc3C)CC2)c1	10µM*
CCNC(=O)N(C1CC1)C1CCOC2(CCN(C(=O)COc3ccc(F)cc3)CC2)C1 (configuration not stated)	-10%
COc1ccc(-c2nc(CSCC(=O)N3CCN(c4ccccc4)CC3)c(C)o2)cc1	7.1µM*
COC[C@@H]1CN(C(=O)c2cccc(C#N)c2)C[C@H]1c1nc(C2CC2)no1	-5%
CN1CCC([C@@H]2CN(C(=O)CCCc3c[nH]c4ccccc34)C[C@H]2C(N)=O)CC1	15%
CCC(C)NC(=O)c1ccc2c(c1)N(Cc1ccccc1)C(=O)c1ccccc1S2(=O)=O (configuration not stated)	3.2µM*
COc1ccccc1CNC(=O)Cn1c(=O)ccc2cc(S(=O)(=O)N3CCC(C)CC3)ccc21	11%
CN(C)c1cc(N2CCCC(N)C2)ncn1 (configuration not stated)	-5%[5.79 µM]
COc1ccc(C(=O)N2CC(Oc3ccc(-c4nc(-c5ccccc5)no4)cc3)C2)cc1	48%[5.79 µM]
CC(C)n1cc(CN2CCCCCNC(=O)[C@@H]3CCC[C@@H]32)c2ccccc21	i
O=C(Cn1nc2n(c1=O)CCCCC2)Nc1ccc(C(F)(F)F)cc1	-3%
Clc1cc(Cl)cc(NC2CNC2)c1	22µM*
Cc1cccc(C(=O)N2C[C@@H]3CCCN4CCC[C@@H]([C@H]34)[C@H]2CCCC(=O)NCC2CC2)c1	-25%
COc1ccc(CNC(=O)CCCn2c(SCC(N)=O)nc3cc4c(cc3c2=O)OCO4)cc1	32%
O=C(NCc1nnc2ccc(-c3ccccc3)nn12)c1ccc[nH]c1=O	-15%
SMILES	Pf Dd2 inh
O=C(NCc1ccco1)c1ccc2c(c1)N(Cc1ccccc1)C(=O)c1ccccc1S2(=O)=O	-13%
COCCNC(=O)c1ccc(CN2C(=O)NC3(CCS(=O)(=O)CC3)C2=O)cc1	8%
Fc1cc(F)cc(Cc2nc3nccc(-c4ccco4)n3n2)c1	-17%
CC1=C[C@@H](CN2CCC(CO)CC2)[C@H](C(C)C)C[C@H]1Cc1nnc(-c2ccccc2)o1	-16%[44.1 µM]
CC[C@@]1(O)CCN(c2nc(N)c3cc(OC)c(OC)cc3n2)C[C@H]1O	-5%
CC(C)NC(=O)NC[C@H]1C[C@@H]2CCN1C[C@@H]2CN(C)Cc1ccccc1	-24%[44.1 µM]
COc1ccc(N2CCN(C(=O)CSCc3ccc(C)cc3)CC2)cc1	-15%
COc1ccc(-c2cc([C@H]3CN4CC[C@H]3C[C@@H]4CNC(=O)c3ccco3)n(C)n2)cc1	-14%[44.1 µM]
COc1cccc(N2CCN(C(=O)C[C@H]3NC(=O)c4ccccc4NC3=O)CC2)c1	-3%
O=C(c1ccc(F)cc1)N1CCCC(c2nn(-c3ccc(F)cc3)c(=O)[nH]2)C1 (configuration not stated)	-22%
COc1ccc(NC2=C(c3ccc(C(F)(F)F)cc3)C(=O)c3ccccc32)cc1	0.45µM*
O=C(C[C@H]1NC(=O)c2ccccc2NC1=O)Nc1ccc(C(F)(F)F)cc1	-17%
O=C(c1cccc(Cl)c1)N1CCC(c2nn(-c3ccccc3)c(=O)[nH]2)CC1	i
Cn1nc(-c2ccc3ccccc3c2)cc1[C@H]1CN2CC[C@H]1C[C@@H]2CNC(=O)Nc1ccccc1	i
CC(C)C(=O)N1CCC2(CC1)OC(=O)N(Cc1ncccn1)C2(C)c1ccccc1 (configuration not stated)	i
CC1=CCN(Cc2ccc(OCC(O)CN3CCN(C)CC3)cc2)CC1 (configuration not stated)	7%
Cc1ccn2c(C(=O)N[C@H](Cc3ccccn3)C3CC(O)C3)nnc2n1 (some centres not stated)	-6%
CC1(C(=O)NCc2ccccc2)CCCCC(=O)N1 (configuration not stated)	i
COCCn1c(C)cc(C(=O)N2[C@H]3CC[C@@H]2c2cnc(-c4ccc(F)cc4)nc2C3)c1C	11µM*
Cc1ccc(NS(=O)(=O)c2cc(Br)cc3c2N(C(=O)C2CC2)CC3)cc1C	-24%
CCCN1CCC2(CCN(C(=O)Nc3ccc(Cl)cc3)CC2)Oc2ccccc21	-14%
Cn1cnc([S+](=O)([O-])NC2CCN(C(=O)N3CC4CC(C3)[C@H]3CCCC(=O)N3C4)CC2)c1 (some centres not stated)	13%
CC(C)N1C(=O)CO[C@H]2CCN(Cc3cccs3)CC[C@@H]21	1%[44.1 µM]
Cc1ccc(C(=O)Nc2cccc3cccnc23)cc1Cl	4%
COc1ccc(OC)c(CCNC(=O)c2cnn(-c3ccc(C)cc3C)c2C2CCN(C(=O)OC(C)(C)C)CC2)c1	-12%
SMILES	Pf Dd2 inh
O=C(C1CCC1)N1[C@H]2CC[C@@H]1c1cnc(-c3ccc(F)cc3)nc1C2	13µM*
CCn1cc(C(=O)NCCc2ccccc2)c(=O)c2cc(S(=O)(=O)N3CCOCC3)ccc21	-7%
Cc1ccc(-c2cn3c(n2)CO[C@@H](CNS(C)(=O)=O)C3)cc1	-1%[44.1 µM]
COc1ccc(CC(=O)N2CCC(c3n[nH]c(=O)n3Cc3ccc(F)cc3)CC2)cc1	i
COc1ccccc1C(=O)N1CCC2(CC1)c1nccn1-c1ccccc1CN2C	i[5.79 µM]
CCCN1CCC2(CCN(C(=O)Nc3ccccc3)CC2)Oc2ccccc21	i
c1coc(-c2nnc([C@H]3CCN(C4CCOCC4)C3)o2)c1	i
O=C(c1cccc(-n2cnnc2)c1)N1CCCC(O)(CN2CCCC2)C1 (configuration not stated)	-8%
Cc1oc(C(O)c2cncnc2)nc1C(=O)Nc1ccc(N2CCOCC2)cc1 (configuration not stated)	-1%[44.1 µM]
Cc1cccc(CN2CCc3nc(N4CCN(c5ccccn5)CC4)ncc3C2)c1	i
Cc1cccc(CNC(=O)c2c(C)noc2-c2ccc(OC(F)(F)F)cc2)c1	-9%
CN(Cc1cccn1C)CC1CC1	27%[44.1 µM]
CC[C@H]1CN2CC[C@H]1C[C@@H]2CNC(=O)Nc1cccc(C#N)c1	i
Cc1ccc(C(=O)N2CCCC(c3nc(CCOCC4CCCC4)no3)C2)cn1 (configuration not stated)	-13%
FC(F)(F)c1ccc(N2C3CCC2CN(Cc2cccc(Cl)c2)C3)cc1	10%
COc1cc2c(cc1CCc1ccccc1)N(C(=O)CC(C)C)CC21CCN(C(C)=O)CC1	4µM*
